Whole data set: some 33,000 sequences, median “E-score (-0.5 to 0.5)” near -0.015, cut for the highest 2% near 0.3. What follows is part of a selection rich in the highest values, with near analogues and random picks from the rest.
Biological target: T1, Abf1 (UniProt P14164)
T1 sequence: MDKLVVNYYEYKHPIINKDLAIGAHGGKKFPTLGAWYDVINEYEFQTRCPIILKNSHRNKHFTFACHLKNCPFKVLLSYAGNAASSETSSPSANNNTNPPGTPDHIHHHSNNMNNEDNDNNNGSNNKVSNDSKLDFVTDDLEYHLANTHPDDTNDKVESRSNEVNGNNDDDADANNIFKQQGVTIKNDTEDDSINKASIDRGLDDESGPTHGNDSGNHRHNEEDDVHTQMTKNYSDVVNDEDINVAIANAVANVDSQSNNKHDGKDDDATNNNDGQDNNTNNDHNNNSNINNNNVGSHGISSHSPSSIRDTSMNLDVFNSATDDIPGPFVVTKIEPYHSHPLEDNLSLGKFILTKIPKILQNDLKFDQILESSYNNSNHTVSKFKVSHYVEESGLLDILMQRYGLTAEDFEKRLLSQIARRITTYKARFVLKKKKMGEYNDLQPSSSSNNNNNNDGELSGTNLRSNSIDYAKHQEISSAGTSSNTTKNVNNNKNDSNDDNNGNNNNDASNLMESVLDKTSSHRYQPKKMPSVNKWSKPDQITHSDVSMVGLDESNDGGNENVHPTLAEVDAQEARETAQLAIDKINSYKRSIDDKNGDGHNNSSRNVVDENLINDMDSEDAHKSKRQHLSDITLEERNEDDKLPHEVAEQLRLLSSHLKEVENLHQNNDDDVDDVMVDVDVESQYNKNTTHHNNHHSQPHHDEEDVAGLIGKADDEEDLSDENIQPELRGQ
Experiment: PBM E-score (8-mer binding enrichment) (E-score (-0.5 to 0.5)); higher = stronger / more preferred TF binding
Conditions: protein concentration: 200 nM; construct: GST-full length
In short: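 Yeast transcription factors, full-length or as DNA-binding domains, were expressed with a GST tag using PURExpress in vitro transcription/translation. At about 100-200 nM they were applied to universal all-10-mer Agilent arrays, double-stranded by primer extension on fresh or once-stripped slides. Fluorescent anti-GST detected bound protein, and masliner normalised the scans. E-scores for ungapped eight-base words, pooled with reverse complements, came from the Universal PBM Analysis Suite.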

Sequence	PBM E-score
ATCTTATG	0.0695
AAATCGTA	0.267
GAATGACC	0.0136
ATTTTTTA	0.193
ACGTCTAG	0.167
CATTGTGC	-0.115
GACGACAC	0.252
GAAATGAC	0.312
ATATAAAA	0.185
AGACCATC	-0.195
GATGCCAC	0.049
ACCGTCAG	0.0392
GGATAACA	0.0228
AATGTCGT	0.302
GTCGTCAC	0.35
GTAAGTGA	0.208
CGTGCAAC	0.247
CGTCATCA	0.349
CGGACGAA	0.35
ATATCGGC	0.149
ACAGCCGC	-0.223
ATTAACCC	-0.086
AAAGAGAG	-0.214
CTTTACCC	-0.141
ATATGGTG	0.0579

Sequence	PBM E-score
TCATTCGA	0.129
AATTTGAC	0.183
GGTCTTTA	0.0661
AAACACCC	-0.0385
ATGTCACC	0.429
GATGACAC	0.337
CGTCATTA	0.327
ACGCCGTC	0.282
ACCGTAAG	0.226
TACGAAGA	0.334
GGTGATTA	0.242
ATTGATAG	-0.0465
AGTAAATA	0.103
GTTCCGGA	-0.0188
GGTCGCCA	-0.074
TACACGAA	0.337
CTGATGTA	-0.129
ACATCACA	0.183
ATCACCGC	0.311
ACGTGACA	0.355
AAAGGGTA	-0.0845
CGCCGTAG	0.209
ACGTATAA	0.304
GGGGGCCA	-0.462
CCGAACAA	-0.0373

Sequence	PBM E-score
AATCATCA	0.317
CTGACATA	0.0493
GTTCGTGA	0.254
ATCATTTG	0.276
ATCGTGAC	0.255
CTCACCAG	-0.101
AGACGGGG	0.0661
GAGATAAC	0.138
CCCAGAAC	-0.144
CACTTCGA	0.223
AAAAGATA	0.182
CATCATCA	0.254
TCGAAAAA	0.157
ATATCCAA	0.149
AATTGAAG	-0.0559
CGCACGAA	0.321
GATCACAC	0.118
ACGACATG	0.225
AACGTATA	0.1
AAGTGAGT	0.0964
CACAAAAA	0.0732
GCACACGA	0.303
AAACTCAA	0.0218
TTCGGAAA	-0.148
ACGACGTG	0.232

Sequence	PBM E-score
AATAAAAT	0.2
ATGGTGGC	-0.387
AGAGTGTG	-0.158
GCGAGGAA	-0.0784
AACGTACA	0.0978
GCATCTCC	-0.255
CAGCTCCA	-0.238
AATAAGCG	-0.0622
CATCGTCG	0.231
GGTATTTA	0.0301
CCTTTTAA	0.0637
AATCACCC	0.195
TAAATGCA	0.0499
ATGACGAA	0.319
ATCATCGC	0.301
CCATACGG	0.281
AGAGTGAT	0.387
TCTCCAAA	-0.0776
GTTTCGTA	0.26
AGTACGAG	0.00494
ACGAATGC	0.185
AGAATTTG	-0.0116
TAAGACTA	-0.0858
TCGTAGAA	0.393
AACGGACG	0.065

Sequence	PBM E-score
ACTCCTAC	0.0623
GACCAAAA	0.183
ATCTGCAG	-0.106
CGTAAATC	0.131
ATACGATC	0.307
ATATCGTG	0.318
GGATGATA	0.31
CCCCGCGG	-0.255
ATCATTCA	0.278
TGGTATAA	0.0711
CGACCTCA	0.00561
AAGAGGAA	-0.0719
CTCATTTC	0.0189
GACGACCA	0.286
AGATCACG	0.35
ATATATAC	0.262
AAATTCGT	0.328
CGGATATA	0.185
TACGACGA	0.329
GGGCCGTA	0.244
ATCACTAG	0.357
CAAACGAC	0.198
CGTGGTAC	0.161
ATCACGCA	0.272
CATTGCCG	0.0936

Sequence	PBM E-score
AACCGTGC	0.306
TGCAACCA	-0.0685
CATGGAGG	-0.286
GAGATACA	0.146
GATCGCCA	0.165
CAGTAGGA	-0.109
GAGTAAAC	-0.0509
GAGGGGGC	-0.346
GGGCTCTA	-0.22
CGGAGTCA	-0.111
GTGTACTA	0.165
TCGTGTAA	0.343
AGGTGATG	0.163
GAATACGA	0.253
ATGATATG	0.367
CTCCATGC	-0.265
CACTAGCC	0.144
GTATATGA	0.12
ACGAACGA	0.314
ACGACGGG	0.304
GCGTAGAA	0.0196
GCGATTTA	0.114
AGCATCAC	-0.0618
AGGGGTAT	-0.179
CTTGTTAA	-0.072

Sequence	PBM E-score
GATGACAA	0.369
AGCTACCG	-0.0848
ATACGCGG	-0.114
ATCTACGA	0.233
GGGACGTA	0.159
ACTTACGC	-0.0756
CGATACCA	0.018
CGAATGGA	0.0823
CATTTGAG	0.0534
TCAGCAGA	-0.0392
AGTGATAC	0.385
ATGTCGGG	0.0062
AGACTTTA	0.0584
GGGTGACA	0.257
CAAATCGC	-0.0589
TCAGGCGA	0.0781
ATCACTGG	0.332
AACCTGGC	-0.112
CCGTGACC	0.157
CTCACCAC	-0.0754
GAACTCTC	-0.211
CCCGACGA	0.196
ATACGGTA	0.319
CATATCAA	0.222
ATCGTGCC	0.276

Sequence	PBM E-score
AGCCGTTC	-0.0626
TCGTGAGA	0.263
AGACAGTG	-0.0919
ACCATTTA	0.0343
GCGTGTCA	0.0814
ACTGGTAT	0.0243
AACAGAGA	-0.09
AAAATGAA	0.056
GTACGGTA	0.197
AGACGAAC	0.24
ACGTTCAA	0.155
GGTTTTCA	0.167
GCGTACGA	0.317
CGTGACAC	0.252
ATCACGCC	0.253
TAGCCCTA	-0.149
GCTCGTAA	0.118
GCTCACCA	-0.17
ATCGTTTC	0.325
CGGGCGCA	-0.146
ACCAAGCT	-0.00876
CCCAAAGG	-0.158
CACGAACC	0.185
ACATACGG	0.3
GTATGATA	0.327

Sequence	PBM E-score
AGCTGCTC	-0.148
AAGGATGC	-0.213
GGATGTCA	0.171
ACCACTCG	0.187
CGTGAGTC	0.0135
AATCGTGC	0.311
ACGGCGAG	0.111
AGTATCGC	0.0404
AGGACAAT	0.125
GAGTGAGC	0.033
GTAATAAC	0.124
AATGATCT	0.324
AAAACGAT	0.326
CGCCACCA	-0.138
AACGATAT	0.385
AATATCAT	0.391
GTGATTTA	0.317
GTAATGCA	-0.123
GCGTACAA	0.197

From the supplement of paper PMC3334620
